Experiments:
Assay in all cases: DAPPL (digital affinity profiling via proximity ligation, sequencing); 10 mM Tris-HCl pH 7.5, 50 mM NaCl, 1 mM DTT, 4% glycerol, room temperature, 30 min; GST-TFs on glutathione beads, 16-mer random dsDNA library, 0.1% formaldehyde crosslink after washing; high values mean tight binding
FEV = target: T1, FEV (Homo sapiens, UniProt Q99581 1-238); conditions: protein: recombinant; tags: N-terminal GST; dsDNA, one strand shown
T1 sequence: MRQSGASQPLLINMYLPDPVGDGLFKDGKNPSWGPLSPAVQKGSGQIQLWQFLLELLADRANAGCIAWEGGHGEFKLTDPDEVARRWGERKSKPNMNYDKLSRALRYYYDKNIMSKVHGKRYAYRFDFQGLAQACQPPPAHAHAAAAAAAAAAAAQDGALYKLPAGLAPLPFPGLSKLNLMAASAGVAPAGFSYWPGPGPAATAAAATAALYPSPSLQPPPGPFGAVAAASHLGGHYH
Outline: (§1)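 The binding signal reported is, for every hexamer, its read frequency for a factor over its read frequency for the tag-only sample. Reads came from pools of yeast-expressed, GST-fused human transcription factors on glutathione beads, barcoded with DNA and mixed with that sample, which were incubated with 200 nmole of a random double-stranded 16-mer DNA library in Tris/NaCl/DTT/glycerol buffer at room temperature for 30 min. After washing, the pools were crosslinked with 0.1% formaldehyde, proximity-ligated with BsaI/T4 ligase for 1 h at 37 °C, PCR-amplified and sequenced on an Illumina NextSeq500.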

ETV5 = ETV5 (Homo sapiens, UniProt P41161 1-510); conditions: protein: recombinant; tags: N-terminal GST; dsDNA, one strand shown
ETV5, sequence (P41161 whole entry): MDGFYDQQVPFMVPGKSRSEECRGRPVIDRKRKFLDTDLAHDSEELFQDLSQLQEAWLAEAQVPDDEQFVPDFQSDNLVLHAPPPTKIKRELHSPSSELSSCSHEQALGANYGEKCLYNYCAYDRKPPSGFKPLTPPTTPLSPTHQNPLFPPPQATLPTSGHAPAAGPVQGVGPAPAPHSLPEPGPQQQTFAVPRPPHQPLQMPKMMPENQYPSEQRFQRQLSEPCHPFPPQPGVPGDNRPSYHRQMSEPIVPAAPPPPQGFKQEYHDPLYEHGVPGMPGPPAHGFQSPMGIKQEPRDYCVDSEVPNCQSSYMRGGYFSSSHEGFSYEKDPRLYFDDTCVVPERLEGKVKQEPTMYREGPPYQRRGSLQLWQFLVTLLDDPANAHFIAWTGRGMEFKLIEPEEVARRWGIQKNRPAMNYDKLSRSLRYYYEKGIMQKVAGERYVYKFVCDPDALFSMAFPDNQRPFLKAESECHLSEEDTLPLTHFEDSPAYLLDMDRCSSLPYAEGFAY
Outline: as §1

HSF1 = HSF1 (Homo sapiens, UniProt Q00613 1-529); conditions: protein: recombinant; tags: N-terminal GST; chain copies: 3; dsDNA, one strand shown
HSF1, sequence (Q00613 whole entry): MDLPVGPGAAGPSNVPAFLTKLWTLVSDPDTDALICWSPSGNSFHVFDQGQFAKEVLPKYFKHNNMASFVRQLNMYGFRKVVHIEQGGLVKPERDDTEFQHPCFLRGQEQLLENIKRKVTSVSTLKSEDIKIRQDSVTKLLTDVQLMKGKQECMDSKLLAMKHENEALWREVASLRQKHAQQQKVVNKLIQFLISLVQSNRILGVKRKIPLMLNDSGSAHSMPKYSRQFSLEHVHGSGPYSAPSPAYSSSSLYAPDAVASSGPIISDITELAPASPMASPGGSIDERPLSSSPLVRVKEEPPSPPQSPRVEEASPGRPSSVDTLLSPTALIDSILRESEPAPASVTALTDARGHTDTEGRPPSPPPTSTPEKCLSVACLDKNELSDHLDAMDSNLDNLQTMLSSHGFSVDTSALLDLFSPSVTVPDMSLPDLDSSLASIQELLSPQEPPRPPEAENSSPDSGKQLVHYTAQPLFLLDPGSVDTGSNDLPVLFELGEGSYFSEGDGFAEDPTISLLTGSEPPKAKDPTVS
Outline: as §1

SPIC = target: T2, SPIC (Homo sapiens, UniProt Q8N5J4 1-248); conditions: protein: recombinant; tags: N-terminal GST; dsDNA, one strand shown
T2 sequence: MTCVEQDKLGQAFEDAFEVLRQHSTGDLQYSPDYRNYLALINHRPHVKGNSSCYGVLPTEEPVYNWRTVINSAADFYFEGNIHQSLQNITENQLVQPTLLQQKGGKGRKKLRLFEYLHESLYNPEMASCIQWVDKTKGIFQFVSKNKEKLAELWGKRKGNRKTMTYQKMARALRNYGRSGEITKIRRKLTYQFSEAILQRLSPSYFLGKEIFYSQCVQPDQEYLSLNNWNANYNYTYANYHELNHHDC
Outline: as §1

ELF4 = ELF4 (Homo sapiens, UniProt Q99607 1-663); conditions: protein: recombinant; tags: N-terminal GST; dsDNA, one strand shown
ELF4, sequence (Q99607 whole entry): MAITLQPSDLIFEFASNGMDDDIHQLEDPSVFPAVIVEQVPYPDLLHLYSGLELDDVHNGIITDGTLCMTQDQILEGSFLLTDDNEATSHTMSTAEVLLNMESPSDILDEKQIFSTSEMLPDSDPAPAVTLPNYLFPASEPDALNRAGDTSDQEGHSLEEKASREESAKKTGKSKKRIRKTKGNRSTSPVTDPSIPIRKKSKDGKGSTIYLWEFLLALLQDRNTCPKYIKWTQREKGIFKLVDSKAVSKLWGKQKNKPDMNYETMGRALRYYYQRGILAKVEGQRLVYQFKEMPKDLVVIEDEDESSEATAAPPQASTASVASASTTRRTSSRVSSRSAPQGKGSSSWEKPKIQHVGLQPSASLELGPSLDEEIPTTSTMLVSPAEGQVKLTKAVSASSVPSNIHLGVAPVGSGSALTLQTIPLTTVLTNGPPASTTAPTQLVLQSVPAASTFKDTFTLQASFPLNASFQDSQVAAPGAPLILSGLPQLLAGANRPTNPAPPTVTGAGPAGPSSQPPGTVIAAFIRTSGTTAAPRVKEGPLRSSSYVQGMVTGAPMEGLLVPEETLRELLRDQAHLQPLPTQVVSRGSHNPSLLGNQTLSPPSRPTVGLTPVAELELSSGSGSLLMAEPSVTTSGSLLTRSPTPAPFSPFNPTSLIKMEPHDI
Outline: as §1

ELK4 = target: T3, ELK4 (Homo sapiens, UniProt P28324-2 1-405); conditions: protein: recombinant; tags: N-terminal GST; dsDNA, one strand shown
T3 sequence: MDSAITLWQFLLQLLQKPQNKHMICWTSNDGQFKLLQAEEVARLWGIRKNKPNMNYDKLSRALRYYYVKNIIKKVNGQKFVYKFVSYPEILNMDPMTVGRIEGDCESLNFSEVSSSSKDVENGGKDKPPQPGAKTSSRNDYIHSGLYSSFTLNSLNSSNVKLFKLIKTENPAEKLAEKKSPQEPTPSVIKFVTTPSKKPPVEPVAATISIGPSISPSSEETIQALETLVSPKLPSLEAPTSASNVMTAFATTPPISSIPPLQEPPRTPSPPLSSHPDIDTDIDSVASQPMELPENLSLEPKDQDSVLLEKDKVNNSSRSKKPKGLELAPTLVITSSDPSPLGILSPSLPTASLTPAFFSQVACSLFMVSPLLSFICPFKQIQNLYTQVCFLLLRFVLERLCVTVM
Outline: as §1

ETV2 = target: T4, ETV2 (Homo sapiens, UniProt O00321 1-342); conditions: protein: recombinant; tags: N-terminal GST; dsDNA, one strand shown
T4 sequence: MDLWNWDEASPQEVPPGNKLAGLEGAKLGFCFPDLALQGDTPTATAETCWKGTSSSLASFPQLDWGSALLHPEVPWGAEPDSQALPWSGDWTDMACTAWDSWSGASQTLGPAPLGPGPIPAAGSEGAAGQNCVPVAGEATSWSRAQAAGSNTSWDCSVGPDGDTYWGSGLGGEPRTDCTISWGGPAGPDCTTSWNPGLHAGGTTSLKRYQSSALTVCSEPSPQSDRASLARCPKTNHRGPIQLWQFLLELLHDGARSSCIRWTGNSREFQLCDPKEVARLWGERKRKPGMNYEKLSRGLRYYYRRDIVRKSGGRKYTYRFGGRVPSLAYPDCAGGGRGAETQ
Outline: as §1

ELF3 = target: T5, ELF3 (Homo sapiens, UniProt P78545 1-371); conditions: protein: recombinant; tags: N-terminal GST; dsDNA, one strand shown
T5 sequence: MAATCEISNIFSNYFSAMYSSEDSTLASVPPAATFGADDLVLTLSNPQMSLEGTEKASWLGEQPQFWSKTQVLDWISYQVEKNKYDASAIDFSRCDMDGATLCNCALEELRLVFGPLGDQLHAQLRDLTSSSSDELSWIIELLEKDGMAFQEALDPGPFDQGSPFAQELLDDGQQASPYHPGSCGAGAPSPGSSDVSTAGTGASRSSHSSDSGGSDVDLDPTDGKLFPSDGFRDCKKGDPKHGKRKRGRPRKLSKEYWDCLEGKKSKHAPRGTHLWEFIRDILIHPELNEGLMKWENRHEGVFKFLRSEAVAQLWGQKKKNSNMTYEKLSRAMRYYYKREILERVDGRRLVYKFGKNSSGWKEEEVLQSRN
Outline: as §1

CRX = CRX (Homo sapiens, UniProt O43186 1-299); conditions: protein: recombinant; tags: N-terminal GST; dsDNA, one strand shown
CRX, sequence (O43186 whole entry): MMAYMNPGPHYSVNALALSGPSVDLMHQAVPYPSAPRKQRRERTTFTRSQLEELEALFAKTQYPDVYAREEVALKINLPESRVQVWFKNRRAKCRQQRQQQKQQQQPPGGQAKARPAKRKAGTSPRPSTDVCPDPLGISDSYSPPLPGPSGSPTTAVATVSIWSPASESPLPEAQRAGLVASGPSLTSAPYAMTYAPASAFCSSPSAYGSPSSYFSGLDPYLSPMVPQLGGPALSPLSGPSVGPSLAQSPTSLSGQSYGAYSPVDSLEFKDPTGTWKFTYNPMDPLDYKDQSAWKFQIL
Outline: as §1

ETV1 = ETV1 (Homo sapiens, UniProt P50549 1-477); conditions: protein: recombinant; tags: N-terminal GST; dsDNA, one strand shown
ETV1, sequence (P50549 whole entry): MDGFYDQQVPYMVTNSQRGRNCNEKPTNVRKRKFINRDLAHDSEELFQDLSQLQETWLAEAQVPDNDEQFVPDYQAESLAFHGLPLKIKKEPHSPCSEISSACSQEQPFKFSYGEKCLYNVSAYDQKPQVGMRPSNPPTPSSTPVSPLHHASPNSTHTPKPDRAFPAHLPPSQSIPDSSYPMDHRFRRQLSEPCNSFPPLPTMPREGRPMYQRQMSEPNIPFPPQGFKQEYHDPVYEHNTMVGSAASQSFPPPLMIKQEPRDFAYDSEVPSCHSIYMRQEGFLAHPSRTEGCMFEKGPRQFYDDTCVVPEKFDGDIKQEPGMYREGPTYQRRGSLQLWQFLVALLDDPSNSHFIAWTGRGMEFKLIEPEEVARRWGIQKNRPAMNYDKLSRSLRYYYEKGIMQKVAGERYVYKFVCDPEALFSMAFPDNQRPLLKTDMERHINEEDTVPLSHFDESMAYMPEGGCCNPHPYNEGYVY
Outline: as §1

ERF = target: T6, ERF (Homo sapiens, UniProt P50548 1-548); conditions: protein: recombinant; tags: N-terminal GST; dsDNA, one strand shown
T6 sequence: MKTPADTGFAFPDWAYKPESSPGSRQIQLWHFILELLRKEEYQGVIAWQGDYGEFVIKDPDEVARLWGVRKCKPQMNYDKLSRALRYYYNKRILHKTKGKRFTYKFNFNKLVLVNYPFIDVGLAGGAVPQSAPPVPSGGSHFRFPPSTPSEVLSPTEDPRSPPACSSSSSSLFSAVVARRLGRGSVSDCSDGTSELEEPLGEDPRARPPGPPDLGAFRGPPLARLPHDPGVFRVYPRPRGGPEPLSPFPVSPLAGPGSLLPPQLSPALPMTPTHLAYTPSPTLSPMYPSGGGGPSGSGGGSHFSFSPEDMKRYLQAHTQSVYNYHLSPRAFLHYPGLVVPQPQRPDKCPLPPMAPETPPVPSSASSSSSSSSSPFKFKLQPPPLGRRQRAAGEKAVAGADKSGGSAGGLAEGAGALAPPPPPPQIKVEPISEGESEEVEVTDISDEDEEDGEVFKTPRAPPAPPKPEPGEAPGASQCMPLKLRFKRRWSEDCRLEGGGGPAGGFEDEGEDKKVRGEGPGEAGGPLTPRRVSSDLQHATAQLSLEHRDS
Outline: as §1

ETV3L = target: T7, ETV3L (Homo sapiens, UniProt Q6ZN32 1-361); conditions: protein: recombinant; tags: N-terminal GST; dsDNA, one strand shown
T7 sequence: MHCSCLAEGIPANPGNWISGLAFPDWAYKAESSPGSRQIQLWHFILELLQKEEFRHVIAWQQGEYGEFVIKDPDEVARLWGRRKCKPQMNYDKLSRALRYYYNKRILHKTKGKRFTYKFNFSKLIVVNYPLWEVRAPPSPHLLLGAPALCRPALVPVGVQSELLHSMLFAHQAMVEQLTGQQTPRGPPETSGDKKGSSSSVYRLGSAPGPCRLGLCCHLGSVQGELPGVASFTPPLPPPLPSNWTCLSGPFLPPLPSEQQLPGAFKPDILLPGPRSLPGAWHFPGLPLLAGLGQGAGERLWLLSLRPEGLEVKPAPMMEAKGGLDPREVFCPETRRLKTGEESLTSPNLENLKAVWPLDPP
Outline: as §1

ETS2 = target: T8, ETS2 (Homo sapiens, UniProt P15036 1-469); conditions: protein: recombinant; tags: N-terminal GST; dsDNA, one strand shown
T8 sequence: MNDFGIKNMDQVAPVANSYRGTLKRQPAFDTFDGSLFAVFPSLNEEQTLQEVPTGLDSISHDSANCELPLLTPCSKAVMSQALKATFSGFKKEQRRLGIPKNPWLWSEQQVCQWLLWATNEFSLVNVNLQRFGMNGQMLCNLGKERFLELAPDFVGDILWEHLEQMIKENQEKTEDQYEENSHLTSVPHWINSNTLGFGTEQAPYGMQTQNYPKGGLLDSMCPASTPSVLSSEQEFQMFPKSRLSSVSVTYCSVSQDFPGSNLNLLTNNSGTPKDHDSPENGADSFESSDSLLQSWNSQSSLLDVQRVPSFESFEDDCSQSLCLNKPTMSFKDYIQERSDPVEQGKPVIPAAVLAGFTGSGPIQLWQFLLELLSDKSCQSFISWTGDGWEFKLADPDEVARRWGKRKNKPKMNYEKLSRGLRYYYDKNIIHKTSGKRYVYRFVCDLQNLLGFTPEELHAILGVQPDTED
Outline: as §1

SPDEF = target: T9, SPDEF (Homo sapiens, UniProt O95238 1-335); conditions: protein: recombinant; tags: N-terminal GST; dsDNA, one strand shown
T9 sequence: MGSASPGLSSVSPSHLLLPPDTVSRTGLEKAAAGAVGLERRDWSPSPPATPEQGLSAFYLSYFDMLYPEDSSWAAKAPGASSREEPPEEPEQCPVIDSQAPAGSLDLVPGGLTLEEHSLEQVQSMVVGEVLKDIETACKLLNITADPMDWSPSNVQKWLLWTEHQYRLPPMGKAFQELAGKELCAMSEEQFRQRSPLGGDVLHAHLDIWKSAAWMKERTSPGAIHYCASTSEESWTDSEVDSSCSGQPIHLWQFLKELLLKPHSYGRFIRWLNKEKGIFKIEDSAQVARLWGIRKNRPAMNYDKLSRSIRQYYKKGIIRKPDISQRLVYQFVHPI
Outline: as §1

ETV7 = target: T10, ETV7 (Homo sapiens, UniProt Q9Y603 1-341); conditions: protein: recombinant; tags: N-terminal GST; dsDNA, one strand shown
T10 sequence: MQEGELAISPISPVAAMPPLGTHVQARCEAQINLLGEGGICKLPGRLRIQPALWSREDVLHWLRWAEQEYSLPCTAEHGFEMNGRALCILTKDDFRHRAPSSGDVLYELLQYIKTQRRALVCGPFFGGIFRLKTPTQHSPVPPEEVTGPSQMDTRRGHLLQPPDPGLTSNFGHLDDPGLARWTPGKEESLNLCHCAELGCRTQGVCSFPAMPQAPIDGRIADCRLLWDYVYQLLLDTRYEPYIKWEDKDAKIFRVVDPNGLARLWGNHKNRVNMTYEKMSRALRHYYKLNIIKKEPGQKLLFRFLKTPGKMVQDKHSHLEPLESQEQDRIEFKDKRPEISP
Outline: as §1

ELF5 = target: T11, ELF5 (Homo sapiens, UniProt Q9UKW6-2 1-255); conditions: protein: recombinant; tags: N-terminal GST; dsDNA, one strand shown
T11 sequence: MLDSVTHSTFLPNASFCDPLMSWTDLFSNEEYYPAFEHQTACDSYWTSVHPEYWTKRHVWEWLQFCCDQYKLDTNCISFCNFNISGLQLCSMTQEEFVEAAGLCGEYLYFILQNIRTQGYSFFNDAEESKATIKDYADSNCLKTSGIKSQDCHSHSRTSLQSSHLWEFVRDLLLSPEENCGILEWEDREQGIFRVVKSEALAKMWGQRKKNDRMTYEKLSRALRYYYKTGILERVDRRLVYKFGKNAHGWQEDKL
Outline: as §1

ETV3 = target: T12, ETV3 (Homo sapiens, UniProt P41162-2 1-143); conditions: protein: recombinant; tags: N-terminal GST; dsDNA, one strand shown
T12 sequence: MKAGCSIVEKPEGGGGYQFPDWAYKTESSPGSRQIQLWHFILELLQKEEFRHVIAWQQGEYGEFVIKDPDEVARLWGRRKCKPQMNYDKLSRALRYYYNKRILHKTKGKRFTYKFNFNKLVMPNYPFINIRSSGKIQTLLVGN
Outline: as §1

ETV6 = ETV6 (Homo sapiens, UniProt P41212 1-452); conditions: protein: recombinant; tags: N-terminal GST; dsDNA, one strand shown
ETV6, sequence (P41212 whole entry): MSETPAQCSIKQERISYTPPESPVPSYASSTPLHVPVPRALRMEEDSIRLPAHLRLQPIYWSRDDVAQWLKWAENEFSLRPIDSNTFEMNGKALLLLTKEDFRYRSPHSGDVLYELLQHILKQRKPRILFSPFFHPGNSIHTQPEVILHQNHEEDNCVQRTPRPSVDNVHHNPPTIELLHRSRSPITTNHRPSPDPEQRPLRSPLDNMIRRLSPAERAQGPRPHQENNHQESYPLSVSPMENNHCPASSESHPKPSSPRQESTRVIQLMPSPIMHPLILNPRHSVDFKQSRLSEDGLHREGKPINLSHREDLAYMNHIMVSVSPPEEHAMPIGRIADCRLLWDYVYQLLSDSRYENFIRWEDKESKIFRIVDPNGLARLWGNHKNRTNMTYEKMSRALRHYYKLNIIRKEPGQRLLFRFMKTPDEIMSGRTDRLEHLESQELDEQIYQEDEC
Outline: as §1

Sequence | binding signal (FEV) | binding signal (ETV5) | binding signal (HSF1) | binding signal (SPIC) | binding signal (ELF4) | binding signal (ELK4) | binding signal (ETV2) | binding signal (ELF3) | binding signal (CRX) | binding signal (ETV1) | binding signal (ERF) | binding signal (ETV3L) | binding signal (ETS2) | binding signal (SPDEF) | binding signal (ETV7) | binding signal (ELF5) | binding signal (ETV3) | binding signal (ETV6)
TACGAC | 1.28 fold enrichment (6-mer frequency, TF over GST control) | 1.18 fold enrichment (6-mer frequency, TF over GST control) | 1.14 fold enrichment (6-mer frequency, TF over GST control) | 1.22 fold enrichment (6-mer frequency, TF over GST control) | 1.34 fold enrichment (6-mer frequency, TF over GST control) | 1.3 fold enrichment (6-mer frequency, TF over GST control) | 1.51 fold enrichment (6-mer frequency, TF over GST control) | 1.31 fold enrichment (6-mer frequency, TF over GST control) | 1.25 fold enrichment (6-mer frequency, TF over GST control) | 1.37 fold enrichment (6-mer frequency, TF over GST control) | 1.18 fold enrichment (6-mer frequency, TF over GST control) | 1.22 fold enrichment (6-mer frequency, TF over GST control) | 1.27 fold enrichment (6-mer frequency, TF over GST control) | 1.48 fold enrichment (6-mer frequency, TF over GST control) | 1.18 fold enrichment (6-mer frequency, TF over GST control) | 1.29 fold enrichment (6-mer frequency, TF over GST control) | 1.33 fold enrichment (6-mer frequency, TF over GST control) | 1.29 fold enrichment (6-mer frequency, TF over GST control)
GACTCC | 1.32 fold enrichment (6-mer frequency, TF over GST control) | 1.27 fold enrichment (6-mer frequency, TF over GST control) | 1.05 fold enrichment (6-mer frequency, TF over GST control) | 1.34 fold enrichment (6-mer frequency, TF over GST control) | 1.43 fold enrichment (6-mer frequency, TF over GST control) | 1.12 fold enrichment (6-mer frequency, TF over GST control) | 1.26 fold enrichment (6-mer frequency, TF over GST control) | 1.25 fold enrichment (6-mer frequency, TF over GST control) | 1.02 fold enrichment (6-mer frequency, TF over GST control) | 1.29 fold enrichment (6-mer frequency, TF over GST control) | 1.32 fold enrichment (6-mer frequency, TF over GST control) | 1.27 fold enrichment (6-mer frequency, TF over GST control) | 1.29 fold enrichment (6-mer frequency, TF over GST control) | 1.41 fold enrichment (6-mer frequency, TF over GST control) | 1.23 fold enrichment (6-mer frequency, TF over GST control) | 1.16 fold enrichment (6-mer frequency, TF over GST control) | 1.35 fold enrichment (6-mer frequency, TF over GST control) | 1.18 fold enrichment (6-mer frequency, TF over GST control)
